One may read the inhibition as the change of the read-out against control, counted positive when it falls.

In PubChem BioAssay AID463212 (Sanford-Burnham Center for Chemical Genomics, 2010) one finds inhibition data, which are given here for 96 compounds.

Screen size: about 330,000 compounds; about 4,400 (1.3%) were called active. The full list was thinned out, with actives kept by preference. Values without a mark were called inactive.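 How the source made its calls: active means growth inhibition of the mutant yeast at or above 50%; inactive means the rest.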

This experiment in a line: growth inhibition of tim23-1 ts yeast – luminescence, uHTS, primary screen (AID 463212).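 Further: temperature-sensitive mutant grown at 25 °C; plate controls were DMSO-treated mutant yeast for no effect and medium wells lacking yeast for full effect.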 Particulars: S. cerevisiae tim23-1 growth, BacTiter-Glo luminescence, 24 h; at 20 µM; active compounds read high.
Consider `Cc1cc(C(=O)OC(C)C(=O)NC2CCCCC2C)c(C)o1` (stereo unspecified), for which the inhibition was -5.23%.
For `Cc1cccc(NC(=O)c2ccc([N+](=O)[O-])o2)c1` the value was 7.53%; for `O=C(/C=C/c1ccc(Cl)c([N+](=O)[O-])c1)c1cccnc1`, 80.7% (active).
For `O=C(c1ccccc1)c1cccn1CC(=O)N1CCN(c2ccc(F)cc2)CC1` the value was 17.4%.
As for `CC(OC(=O)c1ccc2ccccc2n1)C(=O)c1ccccc1` (stereo unspecified), the figure is 10.7%; as for `Cc1cccc(-[n+]2c(-c3cccc(Br)c3)[nH]c3nc4ccccc4nc32)c1`, 22.7%; as for `COc1cc(/C=C/C(=O)OCC(=O)NCCCc2ccccc2)ccc1O`, 16.5%.
With `N/C(=N\OC(=O)CCCC(=O)O)c1ncc(C(F)(F)F)cc1Cl`, the inhibition is 9.72%.
Consider `CCC(=O)Nc1nc(C)c(C(=O)Nc2cccc(Cl)c2)s1`, for which the inhibition is 57.9% (active).
For `Cc1ccc(-c2cccc([C@H]3[C@@H]4C=CC[C@@H](C)[C@@H]4C(=O)N3Cc3ccccc3)c2)cc1` the value was 36.6%; for `Cc1ccc(/C(N)=N/OC(=O)COc2ccc(Cl)c(C)c2)cc1`, 24.2%; for `C/C(CC(=O)Nc1cccc(F)c1)=N\NC(=O)C(=O)NC1CCCCC1`, 18.3%.
`CCCCN(CCCC)CC(O)Cn1c2ccccc2c(=O)c2ccccc21` (stereo unspecified): the inhibition was 5.18%.
Take `Cc1nn(CC(=O)NCc2ccccn2)c(C)c1[N+](=O)[O-]`: the inhibition was 24.7%.
As to `O=[N+]([O-])c1ccc(N=Cc2c(O)ccc3ccccc23)cc1`, the inhibition was 55.5% (active).
For `Cc1ccccc1OCC(=O)Nc1ccc2c(c1)ncn2C` the value was 20%.
For `COc1cnc(-c2ccccn2)nc1Oc1ccc(C(C)(C)C)cc1` the value was 41.2%; for `COCC(C)OC(=O)c1c(N)n(CCCN2CCOCC2)c2nc3ccccc3nc12` (stereo unspecified), 5.92%.
As to `Cc1cc(C(=O)COc2ccccc2[N+](=O)[O-])c(C)n1-c1cccc(S(=O)(=O)N2CCOCC2)c1`, the inhibition is 7.4%.
`CC(=O)O[C@H]1c2ccccc2-c2ccccc2[C@@H]1OC(C)=O`: the inhibition is 21.8%.
As for `N/C(=N\OC(=O)CC1CCCCC1)c1ccccc1`, the figure is 56.4% (active); as for `Cc1cc(C)cc(C(=O)OCC(=O)NCCNC(=O)COC(=O)c2cc(C)cc(C)c2)c1`, 2.3%.
Consider `O=C(O)CN(Cc1ccco1)S(=O)(=O)c1ccc(F)cc1`, for which the inhibition is -1.65%.
For `COc1ccc(Oc2coc3cc(OC(=O)c4cncc(Br)c4)ccc3c2=O)cc1` the value was -12.3%; for `Cc1nn(-c2ccccc2)c(Cl)c1/C=C/C(=O)c1ccc(O)cc1`, 50.6% (active).
Consider `Cc1ccc(-c2nn(C(C)(C)C)c3ncnc(N)c23)cc1`, for which the inhibition was 57.5% (active).
Regarding `O=C(O)c1cc(S(=O)(=O)N2CCCCCC2)c(Cl)cc1Cl`, the inhibition is 8.13%.
Consider `Oc1c(CN2CCN(c3ccc(F)cc3)CC2)cc(Cl)c2cccnc12`, for which the inhibition is 54.1% (active).
For the compound `Cc1ccc(NN=C2C(=O)OC(C)(C)OC2=O)c(C)c1`, the inhibition is -2.58%.
As for `CC(=O)N1c2ccc(S(=O)(=O)N3CCCC(C(=O)Nc4cccc(F)c4)C3)cc2CC1C` (stereo unspecified), the figure is 19.4%; as for `Nc1nonc1-n1nnc(C(=O)N/N=C/c2c[nH]c3ccccc23)c1-c1ccccc1`, 14.8%; as for `O=C(CO/N=C/c1ccc(OC(F)F)cc1)NCc1ccc(F)cc1`, 8.87%.
In the case of `CCOC(=O)c1cc2cc(-c3c(C(=O)OCC)oc4cc(O)cc(O)c4c3=O)ccc2o1`, the inhibition is 14.3%.
As for `CC(=O)c1ccccc1NC(=O)C1CC(=O)N(c2ccc3c(c2)OCCO3)C1` (stereo unspecified), the figure is 14.1%; as for `CCN(C(=O)CSc1nnnn1-c1ccccc1OC)C1CCS(=O)(=O)C1` (stereo unspecified), -2.5%; as for `COc1cc(/C=C2/C(=O)ON=C2C)ccc1OCc1ccccc1F`, 66.9% (active).
Turning to `COc1ccccc1NS(=O)(=O)c1ccc(C)c(C(=O)NNC(=O)c2csc(N3CCOCC3)n2)c1`, the inhibition was -7.58%.
As for `CN1CCN(C(=O)c2ccc(-c3ccc(Br)cc3)o2)CC1`, the figure is 4.87%.
For `O=C(CCS(=O)(=O)Cc1ccccc1F)NCCCN1CCCCC1` the value was -8.7%; for `COc1ccc(/C=N/Nc2ccccc2C(=O)O)cc1`, 17%; for `CC(C)(COC(=O)Nc1ccccc1)COC(=O)Nc1ccccc1`, 29.8%.
For `O=c1oc(-c2ccccc2NS(=O)(=O)c2ccc(Cl)cc2)nc2ccccc12` the value was 59.8% (active); for `CC(=O)C[C@@H](O)CC(=O)[C@H]1OC(=O)CCCCCCc2ccccc21`, 12.8%.
For `CCOc1cc(-c2nc3cc(C)ccn3c2NCC2CCCO2)ccc1O` (stereo unspecified), the inhibition was 18.9%.
As for `O=C(CSc1ncn[nH]1)NCc1ccc2c(c1)OCO2`, the figure is -3.54%; as for `COc1ccc2c(c1)O/C(=C\c1ccccc1O)C2=O`, 0.978%.
For `CCOC(=O)N/N=C/c1cccnc1`, the inhibition was 4.17%.
As for `CCC(C)(C)n1nnnc1CN1CCN(c2nc3ccc(C)cc3cc2C#N)CC1`, the figure is 40.5%; as for `O=C(COc1ccccc1F)Nc1nc(-c2ccccn2)cs1`, 28.7%; as for `CCCc1c(C(=O)O)cnn1-c1ccc(Cl)cc1`, 13.8%.
Regarding `COc1ccccc1CN1CC(C(=O)NCCc2cn[nH]c2)CCC1=O` (stereo unspecified), the inhibition was 11.8%.
Take `Cc1cc(=O)cc(C)n1-c1ccc(Cl)c(Cl)c1`: the inhibition is 1.14%.
Consider `CCc1noc(C)c1C(=O)N1CCCC(N2CCN(c3ccc(F)cc3)CC2)C1` (stereo unspecified), for which the inhibition is -9.74%.
For `O=C(CC(O)(C(F)(F)F)C(F)(F)F)Nc1ccc(Cl)c(Cl)c1` the value was 90.6% (active); for `O=C(/C=C/c1ccc(N2CCOCC2)cc1)c1ccccc1`, 35.2%; for `Clc1ccc(-c2nnc(-c3ccccc3)nc2N2CCSCC2)cc1`, 45.4%.
As for `CC1Sc2ccc(C(=O)NCc3ccccc3Cl)cc2NC1=O` (stereo unspecified), the figure is 9.69%; as for `c1ccc(-c2nnc(N3CCOCC3)c3ccccc23)cc1`, -18.2%; as for `CC1=NN(C(=O)Cc2ccc(C)cc2)C(O)(c2cccnc2)C1` (stereo unspecified), -31.5%.
For `Cc1cccc(-c2nnc(SCC(=O)O)n2Cc2ccccc2)c1` the value was 1.27%; for `CCc1ccc2c(c1)C1(NN=C(c3ccccc3)S1)C(=O)N2` (stereo unspecified), 52.6% (active).
`CC(C)(C)c1ccc(C(=O)N2CCN(CCNC(=O)C(=O)Nc3ccc(F)cc3)CC2)cc1`: the inhibition was 16.2%.
For `Cc1ccc(-n2ncc(C(=O)NC3CC3)c2C2CCN(C(=O)OC(C)(C)C)CC2)c(C)c1` the value was 13.5%; for `CC1CC2=C(CC1/C=N/NC(N)=S)C(C)(C)CCC2` (stereo unspecified), 50.5% (active).
As to `CC(C)OC(=O)Cn1nc(C(F)(F)F)c2c1CCCC2`, the inhibition was -5.77%.
In the case of `Cc1c(S(=O)(=O)NCc2ccccc2)c(=O)n(C)c(=O)n1C`, the inhibition is 4.82%.
Consider `Cc1ccc(NS(=O)(=O)c2cn(C)c(=O)n(C)c2=O)c(C)c1`, for which the inhibition was 11%.
For `COc1cc2c(cc1OC)C(/C=C/c1ccco1)=NCC2` the value was -9.38%.
Turning to `Nc1nc2n(n1)C(c1ccco1)CC(c1ccc(Cl)c(Cl)c1)N2` (stereo unspecified), the inhibition was 20.6%.
Regarding `CCSC1(SCC)N=C(N)C2(C#N)C(c3ccccc3)NC(C)=CC12C#N` (stereo unspecified), the inhibition was 9.77%.
Turning to `O=C(COC(=O)c1ccc(Cl)nc1)NCc1ccc2c(c1)OCO2`, the inhibition was 6.05%.
With `N/C(=N\OC(=O)Nc1ccc(Cl)c(Cl)c1)c1ncc(C(F)(F)F)cc1Cl`, the inhibition is 73.9% (active).
Take `COc1ccc(C(=O)C(C)OC(=O)c2cccc(S(=O)(=O)Nc3c(C)n(C)n(-c4ccccc4)c3=O)c2)cc1` (stereo unspecified): the inhibition is 15.2%.
On to `Cc1noc(C)c1-c1ccc2ncnc(NC(C)c3ccco3)c2c1` (stereo unspecified), for which the inhibition is 5.06%.
In the case of `CC(=O)C1=C(C)NC(=O)NC1c1ccc2c(c1)OCO2` (stereo unspecified), the inhibition is 0.126%.
For `CSc1ccc(S(=O)(=O)N2CCC(C(=O)NCc3ccncc3)CC2)cc1` the value was 0.185%; for `CCOC(=O)C1=C(CSc2nccn2C)NC(=O)NC1c1ccc(OC)cc1` (stereo unspecified), 7.63%; for `N/C(=N\OC(=O)CCc1ccccc1)c1ccc(Cl)cc1`, 73.6% (active).
As for `CC(C)CC(=O)N1CCN(Cc2ccccc2Br)CC1`, the figure is 1.68%.
As for `COCCCNc1nc2ccccc2nc1NS(=O)(=O)c1ccc(F)cc1`, the figure is 21.6%; as for `CC(Sc1nc2cc(Cl)ccc2s1)C(=O)Nc1ccc2c(c1)OCO2` (stereo unspecified), 32%.
For the compound `CC1CCCCC12NC(=O)N(CC(=O)N1CCN(c3ccccc3)CC1)C2=O` (stereo unspecified), the inhibition was 17.7%.
As for `CC1(C)COC(c2cccn2Cc2ccccc2Cl)=N1`, the figure is 2.43%; as for `C=CCNC(=O)c1ccc2c3n(nc2c1)-c1ccc(C)cc1CO3`, 57.6% (active); as for `CN(C)c1ccc(N/C=C/C(=O)C(F)(F)F)cc1`, 6.08%.
As for `COc1cccc(C2=CC(=O)C[C@H](c3ccc(OC)c(OC)c3)C2)c1`, the figure is 29%; as for `CC(=O)C1=C(O)C(=O)N(c2cccnc2)C1c1ccc([N+](=O)[O-])cc1` (stereo unspecified), 4.69%.
For `Cc1ccc(C(C(=O)NCC2CCCO2)N(C(=O)c2snc(C(N)=O)c2N)c2ccc(C(C)C)cc2)o1` (stereo unspecified) the value was 32.2%; for `COC(=O)c1c(NC(=O)CSc2nncs2)sc2c1CCCCC2`, 52.6% (active).
As to `S=C(NNC(=S)NC1CC2C=CC1C2)NC1CC2C=CC1C2` (stereo unspecified), the inhibition was 6.32%.
Consider `N/C(Cc1ccc([N+](=O)[O-])cc1)=N\OC(=O)C1CCCCC1`, for which the inhibition was 58.8% (active).
As for `CN(C)NC(=O)c1csnc1-c1c(Cl)cccc1Cl`, the figure is -15.4%.
For `O=C(NC1CCCCC1)c1ccc(-c2ccc(Cl)cc2)o1` the value was 45.4%; for `O=C1N[C@@H](Cc2ccccc2)C(=O)N2[C@H]1C[C@]1(Br)c3ccccc3N(S(=O)(=O)c3ccccc3)[C@H]21`, 5.8%.
As for `O=C(NNC(=S)NC1CCCCC1)c1ccccc1Cl`, the inhibition was 5.3%.
For `CCCCC(CC)CNC(=O)CCCCn1c(=O)[nH]c2ccsc2c1=O` (stereo unspecified) the value was -5.06%.
